A number with no mark means an inactive call.

What all share (assay): log2 ratio of Biotin-Ahx-Ub-VS probe labelling (fragment/DMSO); higher = less target engagement (more negative = stronger competition), active = hit call of the paper (q ≤ 0.05, log2 ratio ≤ -1)
What all share (conditions): compound concentration: 200 uM; treatment time: 3 h

In one assay the target is T1, OTUD6B (UniProt Q8N6M0).
T1 sequence (whole entry): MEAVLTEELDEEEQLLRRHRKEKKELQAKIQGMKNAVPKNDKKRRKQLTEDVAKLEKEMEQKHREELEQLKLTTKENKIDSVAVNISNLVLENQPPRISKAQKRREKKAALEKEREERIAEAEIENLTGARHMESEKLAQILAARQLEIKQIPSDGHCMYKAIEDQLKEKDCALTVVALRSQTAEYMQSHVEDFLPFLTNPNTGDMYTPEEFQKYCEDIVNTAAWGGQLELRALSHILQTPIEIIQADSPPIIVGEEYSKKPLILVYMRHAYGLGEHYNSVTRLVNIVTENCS
The gist of the method: (§1)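 Triplicate samples of HEK293T lysate, 495 µg each, received fragment at 200 µM or vehicle for 3 h, followed by Biotin-Ahx-Ub-VS (0.5 µM final) for 1 h. After NeutrAvidin enrichment of labelled DUBs and LysC/trypsin digestion, peptides were run by diaPASEF LC-MS/MS. The values are average log2 fragment/vehicle ratios from global-median-normalised Spectronaut label-free quantities, tested by unpaired t-test on proteins having ≥2 unique peptides.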

Another assay concerns the target T2, OTUD7B (UniProt Q6GQQ9).
T2 sequence (whole entry): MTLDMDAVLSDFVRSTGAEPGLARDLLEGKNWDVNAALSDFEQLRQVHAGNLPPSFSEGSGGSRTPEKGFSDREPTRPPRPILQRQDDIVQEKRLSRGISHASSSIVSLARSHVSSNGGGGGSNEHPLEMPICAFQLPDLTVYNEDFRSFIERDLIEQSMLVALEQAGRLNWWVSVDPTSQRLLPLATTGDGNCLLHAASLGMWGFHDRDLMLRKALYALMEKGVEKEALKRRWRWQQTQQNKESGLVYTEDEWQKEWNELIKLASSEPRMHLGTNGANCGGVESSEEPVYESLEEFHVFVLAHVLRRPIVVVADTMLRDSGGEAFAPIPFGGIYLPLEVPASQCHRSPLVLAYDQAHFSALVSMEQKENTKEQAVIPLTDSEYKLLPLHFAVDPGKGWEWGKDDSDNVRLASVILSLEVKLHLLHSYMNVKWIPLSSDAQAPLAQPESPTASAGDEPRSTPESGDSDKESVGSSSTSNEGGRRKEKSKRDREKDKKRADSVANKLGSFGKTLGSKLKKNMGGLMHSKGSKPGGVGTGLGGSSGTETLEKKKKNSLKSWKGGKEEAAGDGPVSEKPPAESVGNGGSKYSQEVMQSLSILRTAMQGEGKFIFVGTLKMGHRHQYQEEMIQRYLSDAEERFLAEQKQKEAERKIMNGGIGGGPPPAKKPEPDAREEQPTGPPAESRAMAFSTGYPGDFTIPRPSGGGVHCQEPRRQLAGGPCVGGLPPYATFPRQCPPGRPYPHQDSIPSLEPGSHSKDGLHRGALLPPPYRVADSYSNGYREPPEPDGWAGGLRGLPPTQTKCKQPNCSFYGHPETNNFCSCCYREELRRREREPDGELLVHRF
The gist of the method: as §1

A further assay addresses PRPF8 (UniProt Q6P2Q9). The gist of the method: as §1
In a further assay the target is T3, PSMD7 (UniProt P51665).
T3 sequence (whole entry): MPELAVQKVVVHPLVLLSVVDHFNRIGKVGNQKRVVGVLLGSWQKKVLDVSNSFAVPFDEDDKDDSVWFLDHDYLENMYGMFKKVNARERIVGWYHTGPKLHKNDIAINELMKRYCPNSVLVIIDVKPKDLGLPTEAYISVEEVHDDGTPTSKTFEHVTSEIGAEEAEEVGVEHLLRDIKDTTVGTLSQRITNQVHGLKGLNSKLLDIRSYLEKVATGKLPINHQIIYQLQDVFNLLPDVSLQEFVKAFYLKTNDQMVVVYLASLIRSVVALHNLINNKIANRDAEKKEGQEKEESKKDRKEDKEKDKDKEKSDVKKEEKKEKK
Summed up: as §1

The target in another assay is UCHL1 (UniProt P09936). Summed up:
as §1

The next assay deals with T4, UCHL3 (UniProt P15374).
T4 sequence (whole entry): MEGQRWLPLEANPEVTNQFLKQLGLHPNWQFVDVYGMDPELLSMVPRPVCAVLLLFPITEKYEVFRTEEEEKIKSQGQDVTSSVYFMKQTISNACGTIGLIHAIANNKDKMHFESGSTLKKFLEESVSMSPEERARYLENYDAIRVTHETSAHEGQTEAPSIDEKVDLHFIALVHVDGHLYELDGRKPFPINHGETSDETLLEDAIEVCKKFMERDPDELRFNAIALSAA
Summed up:
as §1

For the next assay, the target named is T5, UCHL5 (UniProt Q9Y5K5).
T5 sequence (whole entry): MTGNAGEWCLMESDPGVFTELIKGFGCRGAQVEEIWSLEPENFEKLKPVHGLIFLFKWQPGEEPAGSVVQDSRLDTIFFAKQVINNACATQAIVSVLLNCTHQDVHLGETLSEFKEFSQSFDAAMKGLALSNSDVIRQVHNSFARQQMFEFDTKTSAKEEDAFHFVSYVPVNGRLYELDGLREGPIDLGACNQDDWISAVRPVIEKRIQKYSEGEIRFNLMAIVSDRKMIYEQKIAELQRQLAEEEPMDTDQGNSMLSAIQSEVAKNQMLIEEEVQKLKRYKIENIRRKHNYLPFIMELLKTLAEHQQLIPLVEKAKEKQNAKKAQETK
Summed up:
as §1

In another assay the target is USP10 (UniProt Q14694). The gist of the method: as §1
Sequence of USP10 (Q14694 whole entry): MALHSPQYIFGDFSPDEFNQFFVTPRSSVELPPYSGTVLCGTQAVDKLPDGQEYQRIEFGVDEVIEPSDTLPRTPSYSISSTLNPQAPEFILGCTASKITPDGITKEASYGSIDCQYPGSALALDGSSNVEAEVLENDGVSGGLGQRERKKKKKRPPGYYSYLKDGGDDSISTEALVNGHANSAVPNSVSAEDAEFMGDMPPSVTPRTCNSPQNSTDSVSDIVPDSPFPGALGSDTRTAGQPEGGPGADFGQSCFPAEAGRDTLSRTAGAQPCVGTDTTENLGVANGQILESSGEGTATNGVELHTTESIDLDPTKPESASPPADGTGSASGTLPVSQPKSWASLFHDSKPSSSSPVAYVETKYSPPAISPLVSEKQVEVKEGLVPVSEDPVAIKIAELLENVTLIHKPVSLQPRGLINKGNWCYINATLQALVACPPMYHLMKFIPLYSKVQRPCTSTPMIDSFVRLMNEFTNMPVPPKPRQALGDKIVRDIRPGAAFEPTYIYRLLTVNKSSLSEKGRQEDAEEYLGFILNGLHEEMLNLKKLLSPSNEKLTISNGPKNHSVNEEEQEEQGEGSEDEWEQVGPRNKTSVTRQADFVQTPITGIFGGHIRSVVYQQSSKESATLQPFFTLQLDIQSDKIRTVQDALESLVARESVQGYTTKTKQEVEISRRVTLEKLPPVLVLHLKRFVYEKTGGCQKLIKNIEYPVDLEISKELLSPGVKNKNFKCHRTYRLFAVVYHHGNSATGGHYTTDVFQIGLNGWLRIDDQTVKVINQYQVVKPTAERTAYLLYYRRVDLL
For the next assay, the target named is T6, USP15 (UniProt Q9Y4E8).
T6 sequence (whole entry): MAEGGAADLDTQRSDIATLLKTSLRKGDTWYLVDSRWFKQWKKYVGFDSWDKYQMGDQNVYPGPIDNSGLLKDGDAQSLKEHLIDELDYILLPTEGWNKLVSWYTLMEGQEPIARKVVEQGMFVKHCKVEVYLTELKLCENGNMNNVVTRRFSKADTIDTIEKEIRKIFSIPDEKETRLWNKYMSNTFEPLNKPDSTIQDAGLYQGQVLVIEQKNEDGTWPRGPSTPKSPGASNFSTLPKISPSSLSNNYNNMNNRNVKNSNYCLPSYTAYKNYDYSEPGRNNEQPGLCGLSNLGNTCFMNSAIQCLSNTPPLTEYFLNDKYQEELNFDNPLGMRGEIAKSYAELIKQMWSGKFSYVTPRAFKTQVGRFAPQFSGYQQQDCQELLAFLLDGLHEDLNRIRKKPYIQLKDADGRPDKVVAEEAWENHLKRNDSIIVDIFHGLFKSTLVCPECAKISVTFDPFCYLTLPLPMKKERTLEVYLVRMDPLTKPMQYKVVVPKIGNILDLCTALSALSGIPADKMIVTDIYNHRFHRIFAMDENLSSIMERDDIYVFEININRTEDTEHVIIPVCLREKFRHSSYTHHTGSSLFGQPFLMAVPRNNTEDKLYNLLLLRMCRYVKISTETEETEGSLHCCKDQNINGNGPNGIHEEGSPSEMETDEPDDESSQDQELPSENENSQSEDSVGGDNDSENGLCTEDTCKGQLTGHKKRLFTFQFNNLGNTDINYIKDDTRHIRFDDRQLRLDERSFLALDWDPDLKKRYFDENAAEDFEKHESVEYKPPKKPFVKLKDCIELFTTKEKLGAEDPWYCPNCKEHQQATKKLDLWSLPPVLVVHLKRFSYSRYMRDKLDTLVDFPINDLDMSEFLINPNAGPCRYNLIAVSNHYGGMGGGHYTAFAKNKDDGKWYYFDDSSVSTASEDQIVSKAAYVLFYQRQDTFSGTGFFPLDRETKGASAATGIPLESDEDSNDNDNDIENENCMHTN
The gist of the method: as §1

For another assay, the target named is USP16 (UniProt Q9Y5T5). Summed up:
as §1

Sequence of UCHL1 (P09936 whole entry, looked up): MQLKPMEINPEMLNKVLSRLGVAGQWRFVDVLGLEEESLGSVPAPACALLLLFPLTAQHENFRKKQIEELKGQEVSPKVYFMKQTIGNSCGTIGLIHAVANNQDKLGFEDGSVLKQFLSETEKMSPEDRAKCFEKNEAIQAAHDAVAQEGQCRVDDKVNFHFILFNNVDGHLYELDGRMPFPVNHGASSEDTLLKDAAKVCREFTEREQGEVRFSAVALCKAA
Sequence of USP16 (Q9Y5T5 whole entry, looked up): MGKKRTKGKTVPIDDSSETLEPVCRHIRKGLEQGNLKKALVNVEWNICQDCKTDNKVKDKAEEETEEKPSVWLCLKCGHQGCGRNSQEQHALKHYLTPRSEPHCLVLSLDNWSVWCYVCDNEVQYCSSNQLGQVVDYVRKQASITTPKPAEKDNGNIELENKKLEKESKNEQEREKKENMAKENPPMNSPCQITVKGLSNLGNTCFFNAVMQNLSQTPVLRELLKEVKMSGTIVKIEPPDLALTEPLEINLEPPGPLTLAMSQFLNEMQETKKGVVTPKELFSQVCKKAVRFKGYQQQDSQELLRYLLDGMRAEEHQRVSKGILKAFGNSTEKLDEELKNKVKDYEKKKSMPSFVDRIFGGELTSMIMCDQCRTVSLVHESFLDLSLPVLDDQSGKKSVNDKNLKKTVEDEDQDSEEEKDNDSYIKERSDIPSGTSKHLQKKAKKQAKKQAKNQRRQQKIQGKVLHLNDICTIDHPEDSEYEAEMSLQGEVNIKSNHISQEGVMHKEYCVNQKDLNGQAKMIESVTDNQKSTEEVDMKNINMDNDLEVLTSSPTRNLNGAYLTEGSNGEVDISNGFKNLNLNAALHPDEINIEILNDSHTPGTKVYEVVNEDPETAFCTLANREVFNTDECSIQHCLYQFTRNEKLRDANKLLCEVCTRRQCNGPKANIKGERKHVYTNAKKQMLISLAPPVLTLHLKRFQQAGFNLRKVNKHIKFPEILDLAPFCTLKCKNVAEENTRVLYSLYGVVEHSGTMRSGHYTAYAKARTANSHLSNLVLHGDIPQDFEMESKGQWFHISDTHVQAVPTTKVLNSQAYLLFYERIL

As for `CC(NC(=O)CCl)c1cc2n(n1)CCCC2.Cl` (stereo not given), the “log2 ratio of Biotin-Ahx-Ub-VS probe labelling” value (shortened to “log2 ratio”) with OTUD6B is -0.253; with OTUD7B it was -1.77 (active); with PRPF8, 0.0583; with PSMD7, 0.0299; with UCHL1, -2.03 (active); with UCHL3 it was 0.315. Also, the “log2 ratio” value with UCHL5 is -0.121; in the assay with USP10, -0.153; with USP15 it was 0.0201; with USP16, -0.211.
With `Cc1cccc2nc(CCNC(=O)CCl)cn12.Cl`, the “log2 ratio” value with OTUD6B was -0.459; in the assay with OTUD7B, -0.556; with PRPF8, -0.224; in the assay with PSMD7 it was -0.141; with UCHL1, -2.08 (active); with UCHL3, -0.0466. The “log2 ratio” value was -0.344 with UCHL5, -0.121 with USP10, -0.369 with USP15 and 0.0184 in the assay with USP16.
Turning to `O=C(CCl)NCc1ccc(Cl)cc1`, the “log2 ratio” value in the assay with OTUD6B was -0.0688; with OTUD7B, -0.726; in the assay with PRPF8, 0.0877; with PSMD7 it was 0.0253; with UCHL1, -1.24 (active); with UCHL3, 0.379. The “log2 ratio” value with UCHL5 was -0.00645; with USP10, -0.179; with USP15, 0.049; with USP16, -0.354.
`Cc1n[nH]c2c1CN(C(=O)CCl)CC2`: the “log2 ratio” value was -0.715 with OTUD6B; -1.53 (active) in the assay with OTUD7B; 0.0355 in the assay with PRPF8; -0.368 in the assay with PSMD7; -1.15 in the assay with UCHL1; -0.699 with UCHL3. For the same compound, the “log2 ratio” value was -0.886 with UCHL5, -0.519 with USP10, -0.982 with USP15 and -0.207 with USP16.
As to `O=C(CCl)N1CCc2[nH]c3ccccc3c2C1`, the “log2 ratio” value with OTUD6B is -0.206; with OTUD7B it was -1.05 (active); with PRPF8, -0.175; in the assay with PSMD7 it was -0.319; with UCHL1 it was -1.24 (active); in the assay with UCHL3 it was -0.675. Besides, the “log2 ratio” value with UCHL5 is -0.893; with USP10, -0.119; with USP15, -1.46 (active); in the assay with USP16, 0.191.
Turning to `Cc1ccc(CN(CCO)C(=O)CCl)cc1`, the “log2 ratio” value with OTUD6B was -0.389; with OTUD7B, -1.14 (active); with PRPF8 it was 0.0652; with PSMD7, -0.47; in the assay with UCHL1, -1.56 (active); in the assay with UCHL3 it was 0.0861. Further, the “log2 ratio” value in the assay with UCHL5 was -0.52; in the assay with USP10 it was -0.0725; with USP15, -0.384; with USP16, 0.361.
For `Cc1ccc(C)c(NC(=O)CCl)c1`, the “log2 ratio” value was -0.56 with OTUD6B; -0.844 in the assay with OTUD7B; -0.000105 with PRPF8; -0.209 with PSMD7; -1.17 (active) with UCHL1; -0.416 with UCHL3. The “log2 ratio” value with UCHL5 is -0.568; with USP10, -0.39; with USP15, -0.203; with USP16, -0.0434.

For the origin of these results see the supplement of paper PMC11732987, “Enantioselective OTUD7B fragment discovery through chemoproteomics screening and high-throughput optimisation” (Communications Chemistry, 2025).
